From PubChem BioAssay
nsP2pro primary: blocks chikungunya virus nsP2 protease peptide cleavage. Q8JUX6. FRET peptide cleavage, nsP2pro, fluorescence 1 h. Potency, µM (doses to about 24.9 µM), without a hit: top-dose activity change, negative = inhibition, actives largely listed as inhibitors. actives 1.1% (n = 31,000); further: nearly all actives have a fitted effect of over 60% in size
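Recombinant nsP2pro (150 nM) was preincubated with compound 15 min at room temperature in 10 mM Tris-HCl pH 8.0, 0.01% Tween 20. Peptide 2 FRET substrate (2.5 uM) was then added and fluorescence read after 1 h. Seven-point series, up to 25 uM.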
CHIKV nsP2 cell: cell-based CHIKV nsP2 protease inhibition, secondary; shares compounds with nsP2pro primary; actives 10% (n = 450); cell-based CHIKV nsP2 protease reporter assay; Potency, µM (titrated, usually from 51.1 µM), for inactives: top-dose activity change, negative = inhibition, usual class: inhibitors; further: nearly all actives have a fitted effect of over 70% in size
NSP2 full ctr: selectivity test for CHIKV nsP2 protease inhibitors: full-length NSP2 | shares compounds with nsP2pro primary | Full-length CHIKV NSP2 protease enzymatic counterscreen | Potency, µM (highest dose often 50.7 µM), for the others: at the top dose activity change, negative = inhibition, usual class: inhibitors | actives 39% (n = 410) | AID 1964101; further: nearly all actives have a fitted effect of over 65% in size
Furin counter: human furin inhibition, counterscreen for nsP2pro inhibitors | AID 1964102 | shares compounds with nsP2pro primary | actives 6% (n = 410) | Recombinant human furin enzymatic counterscreen, fluorogenic substrate | Potency, µM (top dose mostly 50.6 µM), for the others: top-dose activity change, negative = inhibition, actives largely listed as inhibitors
nsP2 NS23 pep: selectivity test for CHIKV nsP2 protease inhibitors: endogenous NS2/3 peptide; shares compounds with nsP2pro primary; Purified CHIKV nsP2 protease, endogenous NS2/3 peptide cleavage; Potency, µM (doses to about 51 µM), without a hit: at the highest dose activity change, negative = inhibition, hits mostly inhibitors; actives 34% (n = 410); AID 1964103; further: nearly all actives have a fitted effect of over 55% in size
Papain counter: selectivity counter-screen for CHIKV nsP2 protease inhibitors: papain; Potency, µM (doses to about 51 µM), for the others: at the top dose activity change, negative = inhibition, usual class: inhibitors; purified papain protease activity, enzymatic inhibition; actives 5% (n = 410); shares compounds with nsP2pro primary
Target sequence (P00784 whole entry, looked up): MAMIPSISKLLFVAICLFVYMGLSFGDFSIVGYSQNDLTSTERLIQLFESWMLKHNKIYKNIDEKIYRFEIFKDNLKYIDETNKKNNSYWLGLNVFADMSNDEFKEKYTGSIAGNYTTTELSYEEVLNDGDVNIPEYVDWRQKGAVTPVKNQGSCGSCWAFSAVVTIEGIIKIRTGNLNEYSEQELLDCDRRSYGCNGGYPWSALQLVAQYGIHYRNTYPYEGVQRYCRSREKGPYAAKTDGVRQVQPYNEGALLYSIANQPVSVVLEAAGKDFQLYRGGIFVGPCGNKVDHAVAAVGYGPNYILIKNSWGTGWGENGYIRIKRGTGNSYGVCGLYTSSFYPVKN
nsP2pro confirm: CHIKV nsP2 protease inhibition, confirmatory qHTS; CHIKV nsP2 protease enzymatic activity, qHTS; Potency, µM (series often up to 25.5 µM), without a hit: at the top dose activity change, negative = inhibition, usual class: inhibitors; shares compounds with nsP2pro primary; actives 43% (n = 410); further: nearly all actives have a fitted effect of over 75% in size
HCV NS3 counter: HCV NS3/4A protease inhibition, counterscreen. shares compounds with nsP2pro primary. HCV NS3/4A protease biochemical counterscreen. Potency, µM (highest dose often 50.9 µM), hits mostly inhibitors. actives 20% (n = 410); further: nearly all actives have a fitted effect of over 55% in size
Starred values were filed as active, the others as inactive; i = inactive; ? = inconclusive; · = no result given; ! = not confirmed by another sample; [ ] = dose if it differs, or a comment. This excerpt belongs to a sample that is enriched for hits. The call rests on the fitted dose curve. On the % scale 0 is the no-effect control and ±100 the full control effect; potency means the concentration at half of the fitted maximal effect.

SMILES | nsP2pro primary | CHIKV nsP2 cell | NSP2 full ctr | Furin counter | nsP2 NS23 pep | Papain counter | nsP2pro confirm | HCV NS3 counter
CC[C@]12C=CCN3CC[C@@]4(c5cc([C@@]6(C(=O)OC)CC7C[C@@H](C(C)(F)F)CN(Cc8c6[nH]c6ccccc86)C7)c(OC)cc5N(C)[C@H]4[C@@](O)(C(=O)OC)[C@@H]1OC(C)=O)[C@@H]32 (some centres undefined) | 1.4% | · | · | · | · | · | · | ·
COc1ccc(CNc2ccc(-c3nc4ccccc4[nH]3)cc2)cc1OC | -1.5% | · | · | · | · | · | · | ·
COc1cccc(-c2nnnn2[C@H]2CO[C@H]3[C@@H]2OC[C@@H]3NC(=O)C2CCCCC2)c1 | 18.9%[39.2 µM] | · | · | · | · | · | · | ·
CC(C)CCNC(=O)[C@H](CC(C)C)NC(=O)[C@H]1O[C@@H]1C(=O)NCc1cccc(C#N)c1 | 2.51µM* | ? | 6.51µM* | 0.5% | 5.8µM* | 2.59µM* | 2.52µM* | i
COC[C@@H]1OC(=O)/C(=C\N(C)CCCN(C)C)C2=C(O)C(=O)C3=C([C@@H](OC(C)=O)C[C@@]4(C)[C@@H]3CC[C@@H]4O)[C@@]21C | -10.7% | · | · | · | · | · | · | ·
C#C[C@]1(O)CC[C@H]2[C@@H]3CCC4=CC(=O)CCC4[C@H]3CC[C@@]21CC (some centres undefined) | -1.6% | · | · | · | · | · | · | ·
CCOC(=O)[C@H]1O[C@@H]1C(=O)N[C@@H](CC(C)C)C(=O)NCCC(C)C | 8.81µM* | -9.1% | 16.3µM* | -9.3% | ? | 1.16µM* | 7.98µM* | i
CN(Cc1ccccc1)C(=O)c1ccc(S(=O)(=O)Nc2ccccc2)cc1 | -1.4% | · | · | · | · | · | · | ·
O=C(NCC(=O)N1CCCC1)Nc1ccc2cnccc2c1 | 0.1% | · | · | · | · | · | · | ·
O=C(c1cc(-c2ccc(Cl)cc2)on1)N(Cc1ccc(F)cc1)Cc1ccco1 | -7.6% | · | · | · | · | · | · | ·
Cc1ccc(C2(O)CCN(CCCC(=O)c3ccc(F)cc3)CC2)cc1 | -10.5% | · | · | · | · | · | · | ·
Cc1cc(C)nc(NC(=S)N2CCN(c3ncnc4sccc34)CC2)c1 | -3.5% | · | · | · | · | · | · | ·
CCOc1ccc(CNC(=O)COc2cc(=O)n(C)c3ccccc23)cc1 | ? | 2.3% | · | · | · | · | · | ·
COc1ccc(C(C)NC(=O)c2ccc(Cn3ccn4nc5c(c4c3=O)CCCC5)cc2)cc1OC (centres undefined) | 3.9% | · | · | · | · | · | · | ·
Cc1cc(NC(=O)NCCN2CCC(O)(Cc3ccccc3)CC2)c2ccccc2n1 | 4.2% | · | · | · | · | · | · | ·
COc1ccc(-n2ncc3c2CCCC3NC(=O)c2ccc3ncccc3c2)cc1 (centres undefined) | ? | 20.6µM* | ? | -3.7% | -13.7% | -9.1% | 6.1% | ?
C#CCN(C)Cc1nc(C2(O)CCN(C(=O)c3ccccc3F)CC2)cs1 | i | · | · | · | · | · | · | ·
COc1ccc(C)c2sc(N(Cc3cccnc3)C(=O)COc3ccccc3)nc12 | -11.2% | · | · | · | · | · | · | ·
O=C1CO[C@H]2CN(c3ncccn3)C[C@H]2N1CC1CCCCC1 | 2.24µM* | -5.2% | -1.8% | ? | 23.7µM* | -0.6% | 3.66µM* | 9.43µM*
CCC(CC)c1cc([C@H]2CN3CC[C@H]2C[C@@H]3CNC2CCN(C)CC2)nc(-c2ccncc2)n1 | 4.7% | · | · | · | · | · | · | ·
C=CC(=O)Nc1ccc(CN2C(=O)N(c3cc(OC)cc(OC)c3)Cc3cnc(Nc4ccc(N5CCN(C)CC5)cc4)nc32)cc1 | 45.3% | · | · | · | · | · | · | ·
O=C1CN(Cc2ccc(Cl)cc2)CCN1c1ccc(Cl)nn1 | 4.2%[39.2 µM] | · | · | · | · | · | · | ·
COc1ccc(COc2ccc(-c3nc4ccccc4[nH]3)cc2)cc1OC | 2.3% | · | · | · | · | · | · | ·
CC1=CCC(O)C2(C)CCC3C(C)C(=O)OC3C12 (centres undefined) | -1.5% | · | · | · | · | · | · | ·
Cc1cc(O)c2c(c1)C(=O)c1cccc(O)c1C2=O | ? | 8.7% | ? | -3.9% | -7.6% | -6.4% | ? | i
Cc1cnc(-c2ccccc2C(F)F)nc1NCC1CN(c2cnccn2)C1 | 2.3% | · | · | · | · | · | · | ·
CC(=O)c1ccc(-n2c(CCC(=O)O)ccc2-c2cccs2)cc1 | 9.7% | · | · | · | · | · | · | ·
O[C@@H]1[C@@H](O)[C@@H](O)OC[C@@H]1O | -10.9%[78.4 µM] | · | · | · | · | · | · | ·
